High-throughput results from PubChem.
Shown are actives, neighbours in structure and some others; about 5.8% of the full set was active somewhere.
TRPV1 potentiator: human TRPV1 potentiation; Q8NER1; TRPV1-expressing cells, Fluo-8 calcium influx, capsaicin EC20 potentiation; potentiation, % at 8.33 µM; 320,000 compounds, 0.02% hits; AID 540277; in the data active = potentiation above about 80%; inconclusive = between about 30% and that limit; note: 0% is about no effect
Target sequence (Q8NER1 whole entry, looked up): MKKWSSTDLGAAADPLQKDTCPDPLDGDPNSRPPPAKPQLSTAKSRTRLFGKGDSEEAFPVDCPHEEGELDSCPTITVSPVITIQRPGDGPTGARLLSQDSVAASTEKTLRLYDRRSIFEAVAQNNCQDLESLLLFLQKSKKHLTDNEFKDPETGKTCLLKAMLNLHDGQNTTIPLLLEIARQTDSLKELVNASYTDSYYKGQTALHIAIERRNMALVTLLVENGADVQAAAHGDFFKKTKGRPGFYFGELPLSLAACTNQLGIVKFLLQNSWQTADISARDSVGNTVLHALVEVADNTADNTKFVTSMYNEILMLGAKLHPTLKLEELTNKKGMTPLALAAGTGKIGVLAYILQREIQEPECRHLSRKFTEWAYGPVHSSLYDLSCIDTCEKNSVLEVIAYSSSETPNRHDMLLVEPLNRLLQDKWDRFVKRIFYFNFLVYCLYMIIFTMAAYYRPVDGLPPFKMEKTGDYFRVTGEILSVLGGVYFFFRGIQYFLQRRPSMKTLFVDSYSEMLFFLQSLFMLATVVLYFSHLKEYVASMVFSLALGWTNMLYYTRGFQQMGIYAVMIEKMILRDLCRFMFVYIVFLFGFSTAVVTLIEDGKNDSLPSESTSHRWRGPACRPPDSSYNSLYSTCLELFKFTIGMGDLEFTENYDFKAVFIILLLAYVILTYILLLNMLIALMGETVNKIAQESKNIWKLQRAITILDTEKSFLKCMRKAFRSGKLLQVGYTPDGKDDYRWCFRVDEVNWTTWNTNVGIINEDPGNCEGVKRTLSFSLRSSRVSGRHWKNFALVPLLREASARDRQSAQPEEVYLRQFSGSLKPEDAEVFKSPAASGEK
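Cells expressing TRPV1 were dye-loaded with Fluo-8 and read kinetically: 10 s baseline, 3 min after compound (agonist portion), then 2 min after EC20 capsaicin (allosteric enhancer portion). Calcium-bound dye fluorescence at 480/520 nm.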
TRPV1 ag: human TRPV1 agonism. 320,000 compounds, 0.19% hits. TRPV1-expressing cells, Fluo-8 calcium influx, agonist mode. Q8NER1. activation, % at 8.33 µM; in the data active = activation above about 80%; inconclusive = between about 30% and that limit; note: 0% is about no effect
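Fluo-8 calcium influx in TRPV1-expressing cells, kinetic read (ex 480/em 520 nm). Compound added and read 3 min for agonist activity, followed by capsaicin at EC20 final and 2 min further read for enhancement.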
uPA generation: inhibitors of cell surface uPA generation. cell surface uPA generation assay, qHTS. Potency, µM (highest dose often 38.3 µM), for inactives: at the top dose activity change, negative = inhibition, actives largely listed as inhibitors. 330,000 compounds, 0.31% hits. AID 540303; active = well fitted inhibition curve with a large enough effect; inconclusive = small, poorly fitted or top-dose-only effect; inactive = no such curve, though single readings can be large or run the other way; tested in mouse RAW 264.7 cells; note: potency is the fitted concentration of half-maximal effect; % is set by controls: 0 for no effect and ±100 for the full control effect; nearly all actives have a fitted effect of over 55% in size
RORgamma inh: ROR gamma (mouse) transcription inhibition; P51450; Drosophila S2 Gal4-RORgamma UAS-luciferase reporter, 20 h; Potency, µM (top dose mostly 53.6 µM), for the others: at the highest dose activity change, negative = inhibition, most hits filed as inhibitors; 310,000 compounds, 5.4% hits; AID 2551; note: potency is the fitted concentration of half-maximal effect; % is set by controls: 0 for no effect and ±100 for the full control effect; nearly all actives have a fitted effect of over 60% in size
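Stable Schneider cell line, Gal4 DNA-binding domain fused to ROR gamma, UAS-luciferase. Cmpd 1 hr RT → CuSO4 700 uM final → 20 hr RT → luciferase reagent 10 min → luminescence.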
Gal4-VP16 FLuc: counter-screen for ROR gamma inhibitors: Gal4-VP16 reporter; Drosophila S2 Gal4-VP16 UAS-luciferase, luminescence, 20 h; Potency, µM (highest dose often 53.6 µM), for the others: at the highest dose activity, negative = inhibition, actives largely listed as inhibitors; 310,000 compounds, 3.5% hits;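 note: Gal4-VP16 expression switched on by copper sulfate through the metallothionein promoter; potency is the fitted concentration of half-maximal effect; % is set by controls: 0 for no effect and ±100 for the full control effect; nearly all actives have a fitted effect of over 50% in size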
The depositor's hits bear a star; ? = inconclusive; nt = not tested or not shown; [ ] = another dose, or the depositor's remark. Unless noted, calls come from the whole dose curve; as a rule, active = well fitted curve in the direction sought with a large enough effect; inconclusive = small, poorly fitted or top-dose-only effect, or another doubt; inactive = no such curve, though single readings can be large; an effect the other way counts as inactive or inconclusive.

SMILES	TRPV1 potentiator	TRPV1 ag	uPA generation	RORgamma inh	Gal4-VP16 FLuc
Cc1cccc(NC(=S)N/N=C/c2ccc3c(c2)OCO3)c1	-2	5	1%	-5%	-15%
COC(=O)[C@@H](NC(=O)O[C@@H]1C(=O)c2ccc(OC)cc2O[C@H]1c1ccc2c(c1)OCO2)C(C)C	nt	nt	nt	16%	7%
OCC1OC(n2cnc3c(NCc4ccco4)ncnc32)C(O)C1O (configuration not stated)	nt	nt	-9%	0%	-7%
c1ccc(-c2cn3c4c(sc3n2)CCCC4)cc1	-12	27	?	3.5µM*	6.3µM*
Cc1ccc(SCC(=O)OC(C)C(=O)NCc2ccccc2)cc1C (configuration not stated)	-23	?	0%	nt	nt
O=C(NC1=NCCS1)c1ccc([N+](=O)[O-])cc1Cl	2	2	3%	-41%	0%
CNC(=O)NC(=O)C(C)OC(=O)CCCSc1nc2ccccc2s1 (configuration not stated)	2	?	1%	7.1µM*	4.5µM*
Cc1noc(C)c1COc1ccccc1C(=O)NC(C)c1ccc(F)cc1 (configuration not stated)	nt	nt	9%	nt	nt
COc1ccc(NC(=S)N(CCN2CCOCC2)Cc2ccccc2F)cc1	-9	9	-4%	?	7%
Cc1ccc(SCc2cn3ccccc3n2)cc1	-4	26	-7%	10µM*	?
COc1cccc(-c2ccc(SCC(=O)NC3CCCC3)nn2)c1	19	3	1%	2%	9%
CCN(CC)S(=O)(=O)c1ccc(C(=O)Nc2cc(C)on2)cc1	-3	21	1%	0%	-2%
CCCCC(=O)O[C@]1(C(=O)CO)[C@H](C)C[C@H]2[C@@H]3CCC4=CC(=O)C=C[C@]4(C)[C@@]3(F)[C@@H](O)C[C@@]21C	nt	nt	nt	7.9µM*	?
COc1ccc(/C(C)=N\NC(=O)C(c2ccncc2)N2CCOCC2)cc1 (configuration not stated)	-9	-1	1%	10%	-2%
CCSc1nnc(NC(=O)c2nc(S(=O)(=O)Cc3ccc(F)cc3)ncc2Cl)s1	?	0	-3%	?	11µM*
O=C(/C=C/c1ccc(F)cc1)NC(=S)Nc1ccccc1	0	2	-7%	7.9µM*	10µM*
CCNC(=S)NS(=O)(=O)c1ccc(C)cc1	-4	4	6%	?	?
Cc1cc(Nc2ccccc2)nc(NCc2ccccc2)n1	-23	?	-3%	2.8µM*	11µM*
O=C(c1cc2cc([N+](=O)[O-])ccc2oc1=O)N1CCOCC1	5	-3	2%	5µM*	?
CCc1nnc(NC(=O)c2ccc(S(=O)(=O)N3CCCC(C)C3)cc2)o1 (configuration not stated)	3	-2	?	0.22µM*	0.63µM*
Cc1ccc(COc2ccsc2-c2n[nH]c(=S)n2C)cc1	-10	29	1%	2.8µM*	7.1µM*
O=C(c1ccco1)N1CCC2(CCN(Cc3cc(C(F)(F)F)cc(C(F)(F)F)c3)CC2)CC1	nt	nt	nt	14%	-13%
COc1cc2[nH]c(=S)nc(NCc3ccc(C)cc3)c2cc1OC	1	-1	-8%	6.3µM*	18µM*
CC1CCC2C(=O)OC(COc3ccc(C(C)(C)C)cc3)CN2C1c1ccc(Br)cc1 (configuration not stated)	nt	nt	nt	0%[10 µM]	-5%[10 µM]
C/C(=N/NC(=O)c1cc(C(C)C)[nH]n1)c1cccs1	-8	7	-7%	?	-47%
SMILES	TRPV1 potentiator	TRPV1 ag	uPA generation	RORgamma inh	Gal4-VP16 FLuc
Cc1cccc(NC(=O)c2nc[nH]c2C(=O)NCc2ccccc2)c1	4	?	-4%	nt	nt
OCCN(Cc1ccccc1)C(=S)NC1CCCCC1	-9	7	0%	?	-2%
Cc1ccc(CS(=O)(=O)c2ncc(Cl)c(C(=O)Nc3nnc(C(C)C)s3)n2)cc1	8	1	-2%	?	7.1µM*
O=C(NCCc1nc2ccccc2n1Cc1ccccc1F)c1ccc(F)cc1	-2	?	nt	nt	nt
Cc1n[nH]c(=S)n(/N=C/c2cccs2)c1=O	nt	nt	2%	-42%	11%
CC(C)c1ccc(/C=N/NC(=O)c2nnn(-c3nonc3N)c2CSC2=NCCS2)cc1	-4	-1	-9%	16µM*	?
COCCCn1c(=S)[nH]c2sc3c(c2c1=O)CCCC3	?	-1	0%	0.79µM*	1µM*
CC1CCN(CCCn2c(=S)[nH]c3c(sc4ccc([N+](=O)[O-])cc43)c2=O)CC1	-12	1	3%	-31%	5%
CN(C)C(=O)c1ccc(NC(=O)COc2cccc3c2OC(C)(C)C3)cc1	-11	-1	-6%	nt	nt
CCN1CSC(=S)N(Cc2ccccc2)C1	7	4	4%	10µM*	10µM*
Cc1ccc(S(=O)(=O)N2CCOCC2)cc1-c1n[nH]c(=S)n1-c1ccccc1	-4	1	3%	nt	nt
CC(=O)N[C@@H](c1ccccc1)[C@]1(C)C[C@H]1[C@@H](C)C(=O)Nc1ccc2ccccc2c1	nt	nt	nt	0.35µM*	-3%
O=C(N/N=C/c1ccc(N2CCOCC2)o1)c1cccc(C(F)(F)F)c1	0	5	-3%	6.3µM*	4µM*
C/C(=N\NC(=O)c1cc(C2CC2)nc2ccccc12)c1ccc(C)s1	-5	15	-8%	-30%	-3%
CC(=O)Nc1ccc(S(=O)(=O)Nc2ccc3c(c2)C(=O)OC3)cc1	5	7	nt	?	11µM*
C/C(=N\NC(=O)COc1ccc(C(C)(C)C)cc1)c1ccccc1	-2	11	-1%	1%	4%
COC(=O)c1ccc(NC(=S)Nc2ccccn2)cc1	-68	-3	-1%	1µM*	1µM*
Cc1cc(C(C)(C)C)cc(C)c1C[n+]1ccc2ccccc2c1	8	3	4.5µM*	?	?
CC(C)N1CCc2c(sc(NC(=O)c3ccc([N+](=O)[O-])o3)c2C(N)=O)C1	12	-5	nt	7.1µM*	?
CC(C)=CCC/C(C)=C/C=N/NC(=O)c1ccc([N+](=O)[O-])cc1	-28	?	?	3.5µM*	2.8µM*
CCn1c(COc2ccc(C)cc2)nc2ccccc21	-3	?	2%	8.9µM*	?
Cc1ccc(NC(=S)Nn2cnnc2)cc1	8	-2	6%	-39%	-21%[10 µM]
CCC(CNc1cc(OC)cc2cccnc12)NC1CCCCC1 (configuration not stated)	-18	3	11%	16µM*	?
Cc1cc(C)c(NC(=S)NC(=O)c2c(Cl)c(C)nn2C)c([N+](=O)[O-])c1	16	6	0%	20µM*	?
Cc1ccc(/C=C2/NC(=O)N(Cc3ccccc3)C2=O)s1	-10	-1	-9%	-17%	-8%
O=C1c2ccccc2C(=O)N1c1ncc(Cc2ccc(Cl)cc2)s1	5	0	-1%	-22%	-6%
Cc1nc2cnc(Oc3cccc(Cl)c3)nc2n(CCc2ccccc2)c1=O	nt	nt	nt	8%	2%
